Drawing on PubChem BioAssay AID1159606 (Sanford-Burnham Center for Chemical Genomics, 2016), this text covers inhibition for 89 compounds.

The structures appear in SMILES notation. Out of some 360,000 compounds screened, about 7,300 (2%) were called active. Cut-off read from the data, not from the text of the source: active = inhibition above about 50%; inactive = the rest. The entries come from a sample that favours actives as a whole.

For orientation: inhibition means the drop in the measured response relative to a control, in per cent.

The assay in a line: blockers of TWEAK-induced Fn14 reporter activity – luciferase reporter cells, uHTS, primary screen (AID 1159606). As to conditions: TWEAK-stimulated Fn14 reporter cells, luciferase luminescence, 8 h; at 10 µM; hits give high values.
For the compound `O=C1NNC(c2ccccc2)=N/C1=C\c1ccc(Cl)cc1`, the inhibition was 16.8% (inactive).

In the case of `CCCCNc1c(-c2cccc(Sc3ccc(OC)cc3)c2)nc2ccccn12`, the inhibition was 53.7% (active). The value for `CCCCn1nnnc1C1(C)CCC(=O)N1Cc1ccc(OC)c(OC)c1` (centres undefined) was 2.84% (inactive); that for `COc1ccc(NC(=O)CCNC(=O)Cn2cnc3sc4c(c3c2=O)CCCC4)cc1OC` was -3.89% (inactive). The same measure for `CC1(C)OC(=O)C2=C(C[C@@H](C3CC3)O[C@H]2c2ccc(Cl)cc2)O1`: 7.97% (inactive); for `Cc1ccc([C@H]2C[C@H](O)[C@@H](n3cc(COC(=O)c4ccccc4)nn3)CN2C(=O)C2CCCCC2)cc1`: 21% (inactive); for `CCOc1ccc(-n2c(SC(C)C(=O)OC)nc3c(c2=O)SCC3)cc1` (centres undefined): 1.38% (inactive). The value for `Cc1cc(C)c(C)c(S(=O)(=O)N[C@@H](C)C(=O)OC(C)C(=O)NC(N)=O)c1C` (some centres undefined) was 53.7% (active); that for `O=C(Cc1ccccc1)NNC1CC(=O)N(c2ccc(Br)cc2)C1=O` (centres undefined) was 12.9% (inactive); that for `CCS(=O)(=O)N1Cc2ccccc2CC1C(=O)Nc1nc2ccc(F)cc2s1` (centres undefined) was 21.8% (inactive). Turning to `COCCn1c(N)c(NCc2ccccc2)c(=O)[nH]c1=O`, the inhibition was -0.79% (inactive).

Turning to `CCN(CC(=O)Nc1ccccc1C(F)(F)F)C(=O)C1CCN(C(=O)Nc2ccccc2)CC1`, the inhibition is 4.09% (inactive).

For the compound `COc1cc(NC(=S)N2CCCC(C)C2)c(OC)cc1Cl` (centres undefined), the inhibition was 12.8% (inactive).

As for `COCc1ccc(C(=O)NC2CC(C)(C)Cc3c2cnn3-c2ccc(C)cc2)o1` (centres undefined), the inhibition was 3.46% (inactive). The value for `O=c1c2ccccc2ncn1CCc1ccncc1` was -5.08% (inactive); that for `Nc1ccc(C(=O)N2CCN(S(=O)(=O)c3ccc(Cl)cc3)CC2)cc1[N+](=O)[O-]` was -5.64% (inactive). The value for `CC(=O)c1sc(N/N=C/c2ccc(C(C)C)cc2)nc1C` was -16.6% (inactive); that for `Cc1csc(SCC(=O)Nc2sccc2C#N)n1` was 56.5% (active); that for `CN(C)NC(=O)c1csnc1-c1c(Cl)cccc1Cl` was 4.17% (inactive). `CC(=O)c1c(C)oc2ccc(NS(=O)(=O)c3ccc(C(=O)O)cc3)cc12`: the inhibition was 3.85% (inactive). As to `COc1ccc(CCNC(=O)C2CCCN(Cc3nc(-c4cccc(Cl)c4)oc3C)C2)cc1OC` (centres undefined), the inhibition was 25.8% (inactive). The value for `N#Cc1ccc(C(=O)Nc2nc(-c3cccs3)c(C(=O)C(F)(F)F)s2)cc1` was 58.4% (active); that for `CCOC(=O)/C(=N\Nc1cc(Cl)ccc1Cl)N1CCN(C)CC1` was -34.9% (inactive); that for `COc1cc(/C=C(/NC(=O)c2ccc(Cl)cc2Cl)C(=O)O)cc(OC)c1OC` was 15.3% (inactive). The value for `O=C(CCC(=O)N1CCN(S(=O)(=O)c2ccc(Cl)cc2)CC1)NCc1cccc(C(F)(F)F)c1` was 57.4% (active); that for `CC(=O)Nc1ccc(NS(=O)(=O)c2ccc3c(c2)NC(=O)CC(=O)N3)cc1` was 10.3% (inactive). In the case of `O=C(NCc1cccnc1)c1cc(C2CCCN(C(=O)C3CCCCC3)C2)on1` (centres undefined), the inhibition was -5.87% (inactive).

For the compound `Cc1noc(/C=C/c2ccco2)c1S(=O)(=O)N1CCC(C(=O)N2CCc3ccccc32)CC1`, the inhibition was 6.06% (inactive). For the compound `CC(C)c1ccc2c(c1)c(SC(C)(C)C)c(CC(C)(C)C(=O)O)n2Cc1ccc(Cl)cc1`, the inhibition is 79.3% (active). The same measure for `COC(=O)c1c(-c2ccc(C)cc2)csc1N`: -2.01% (inactive); for `Cc1ccc(-n2c(SCC(=O)NCc3ccc4c(c3)OCO4)nnc2-c2cccnc2)c(C)c1`: -9.21% (inactive); for `CNC(=O)C1CN(C(=O)c2cccc(S(=O)(=O)N3CCc4ccccc43)c2)c2ccccc2O1` (centres undefined): 11.3% (inactive). In the case of `COc1ccc(CNC(=O)c2c[nH]c3c(OC)cc(OC)cc3c2=O)cc1`, the inhibition is -46.6% (inactive).

`COc1ccc(-c2cn3ccc(C)cc3n2)cc1`: the inhibition was 81.6% (active). The value for `O=C(/C=C/c1cn(-c2ccccc2)nc1-c1ccc2c(c1)OCCO2)NCCCN1CCOCC1` was -1.36% (inactive); that for `NS(=O)(=O)c1ccc(NC(=O)COC(=O)c2ccco2)cc1` was -4.93% (inactive); that for `Cc1nc2nc3c(cn2n1)C(=O)CC(c1ccccc1)C3` (centres undefined) was 8.49% (inactive). In the case of `COc1ccccc1OCc1nc2ccccc2s1`, the inhibition is 72.9% (active). The value for `CCCCCCCCN1C(=O)[C@H](CC(=O)NCC23CC4CC(CC(C4)C2)C3)C[C@@]2(C(=O)OC)CCCCC=C12` was 8.39% (inactive); that for `COC(=O)Nc1ncc(CN2CCCCC2)s1` was 1.88% (inactive).

With `COc1ccc(CC(=O)Nc2ccccc2NC(=O)c2ccco2)cc1OC`, the inhibition is -18.6% (inactive). Consider `Cc1ncoc1C(=O)N1CCCC(C(=O)c2ccc3c4c(cccc24)CC3)C1` (centres undefined), for which the inhibition is -10.9% (inactive).

For `CC1(C)CCSC(/C=C/c2ccccc2)=N1`, the inhibition was 71.7% (active). On to `COc1ccccc1OCCNc1cc(N2CCOCC2)ccc1[N+](=O)[O-]`, for which the inhibition was -47.4% (inactive). The same measure for `CCC(=O)Nc1nnc(S(=O)(=O)N2CCCc3ccccc32)s1`: -3.9% (inactive); for `Cc1c(CCC(=O)O)c(=O)oc2c(C)c(OCc3ccccc3Cl)ccc12`: 55.7% (active). The same measure for `CC(=O)Oc1ccc(Cn2c(C)c(C(=O)NCc3ccc(C#N)cc3)sc2=O)cc1`: -2.94% (inactive); for `Clc1ccc(-c2nnc(SCc3nc4ccccc4s3)o2)cc1`: -3.77% (inactive); for `COc1ccccc1NS(=O)(=O)c1ccc(C(=O)N2CCN(c3ccccc3O)CC2)cc1`: 9.79% (inactive). The same measure for `OCCNc1nc(Nc2ccc(Cl)c(Cl)c2)nc2ccccc12`: 84.3% (active); for `CN1C(=O)c2ccc(NC(=O)C3CCCCC3)cc2C1=O`: -18.9% (inactive).

In the case of `CC1(C(=O)NS(=O)(=O)c2ccccc2)CCN1C(=O)C/C=C/c1ccccc1` (centres undefined), the inhibition is -7.09% (inactive). The same measure for `CC(C)(C)c1ccc(Oc2ccc(N)cc2)cc1`: 99% (active); for `CCOC(=O)[C@]12CCC=C1N(Cc1ccccc1)C(=O)[C@H](CC(=O)N1CCCC1)C2`: 15.9% (inactive); for `C/C(CC1CC(C)(C)OC1=O)=N/Nc1nc(-c2ccccc2)cs1` (centres undefined): -29.9% (inactive). With `CC1(C(=O)NS(=O)(=O)c2ccccc2)CCN1C(=O)C1CCCCC1` (centres undefined), the inhibition is -10.4% (inactive). The value for `COc1ccccc1C(=O)NC(=S)Nc1ccccc1N1CCCCC1` was 53.6% (active); that for `CC(C)Nc1ncnc2c1ncn2[C@H]1CN(Cc2ccncc2)C[C@@H](CO)O1` was -31.2% (inactive). Turning to `CC1(C)OC(=O)C2=C(C[C@@H](C3CC3)O[C@H]2CCc2cccc(Cl)c2)O1`, the inhibition was -0.44% (inactive). The same measure for `CC(=O)C1C(c2ccc(Cl)cc2)c2c(n[nH]c2C)CC1(C)O` (centres undefined): -9.34% (inactive); for `Cc1cc(C)n2nc(C(=O)Nc3cccc(S(=O)(=O)N4CCOCC4)c3)nc2n1`: -5.76% (inactive).

As for `O=C(/C=C/NCc1ccc(F)cc1)c1ccccc1`, the inhibition is -22.1% (inactive). As for `COc1ccc(CNC(=O)CN2C(=O)c3ccccc3S2(=O)=O)cc1`, the inhibition was 8.55% (inactive). The value for `Clc1ccc(-c2cc(-c3ccccn3)on2)c(Cl)c1` was 83.2% (active); that for `COc1ccccc1/C=C/C(=O)NC1CC2CCC1C2` (centres undefined) was -13.3% (inactive); that for `CCN(CC)C(=O)c1nc[nH]c1C(=O)N(C)Cc1ccccc1` was 6.48% (inactive). For `CC(=O)N1CCCc2cc(S(=O)(=O)N3CCCC(C(=O)N4CCN(c5cccc(Cl)c5)CC4)C3)ccc21` (centres undefined), the inhibition is 87.5% (active). The value for `CSc1ncccc1C(=O)Nc1ccc2c(c1)OCO2` was 1.24% (inactive); that for `CCc1nc2cccnc2n1-c1ccc(C(=O)O)cc1` was 2.68% (inactive); that for `CC(=O)N(Cc1cc(=O)[nH]c2ccccc12)c1ccc(C)cc1C` was 4.2% (inactive). As to `CSc1nnc(NC(=O)c2nc(S(=O)(=O)Cc3ccc(C)cc3)ncc2Cl)s1`, the inhibition is 92% (active). The same measure for `Cc1cccc(CN2CCN(C3CN(Cc4cn(Cc5ccccc5F)nn4)S(=O)(=O)C3)CC2)c1` (centres undefined): -19.2% (inactive); for `C=CCOC(=O)C1=C(C)NC(C)=C(C(=O)OCC=C)C1c1cccs1`: 20.3% (inactive); for `CCn1c(N)c(Br)c(=O)[nH]c1=O`: 9.55% (inactive). As for `O=C(Nc1sc2c(c1-c1nc3ccccc3[nH]1)CCCC2)C1CC1`, the inhibition is -8.49% (inactive). Consider `Clc1ccc2nc(CSc3ccccc3)cn2c1`, for which the inhibition is 59.6% (active). The value for `CCCCN(C)CCNC(=O)C1CCCN(S(=O)(=O)c2cccc3nsnc23)C1` (centres undefined) was -0.5% (inactive); that for `O=c1c2cc(Br)ccc2nc(-c2cccc(Cl)c2)n1O` was 12.1% (inactive); that for `COc1nc(OC)nc(N(C)CCO)n1` was 5.06% (inactive). The same measure for `COC(=O)C1(C(=O)OC)C/C=C\CN(S(=O)(=O)c2ccccc2[N+](=O)[O-])CCC1`: -4.25% (inactive). The same measure for `C=CCSc1nsc(NC(=O)Nc2cccc(C(C)=O)c2)n1`: 91% (active). As to `Cc1ccc(C2=NN(C(=O)COc3ncnc4ccccc34)C(c3ccco3)C2)cc1` (centres undefined), the inhibition was -54.3% (inactive). `CCN(CC)C(=O)CCC(=O)Nc1ccc(C(=O)OC)cc1`: the inhibition is 0.79% (inactive). For `Cc1sc(NC(=S)NC(=O)c2cccs2)nc1-c1ccc(CC(C)C)cc1`, the inhibition was -5.35% (inactive). The value for `COC(=O)CC1=NN(c2ccccc2)C(=O)C1` was -14.8% (inactive); that for `Cc1ccc2c(c1)NC(=O)[C@@]1(C)[C@@H](c3ccccc3)[C@H]3COc4ccc(Cl)cc4[C@@H]3N1C2=O` was 15.4% (inactive); that for `O=[N+]([O-])c1ccc(CN2CC(N3CCC(c4ccccc4)CC3)CS2(=O)=O)cc1` (centres undefined) was -12.9% (inactive). The same measure for `O=S1(=O)C[C@@H](N2CCN(CCO)CC2)[C@H](COCc2ccccc2)N1`: 7.64% (inactive); for `CCOc1ccc(N/C=C/C(=O)c2ccccc2)cc1`: 70.8% (active).
